p53 reactivation = re-activators of mutant p53; Potency, µM (titrated, usually from 92.2 µM), without a hit: at the highest dose activity change, positive = activation, most hits filed as activators; H1299 p53-A138V BP100-luciferase reporter, luminescence, 24 h; 320,000 tested, 0.063% active; also: potency is read from the fitted curve at half-maximal effect; % of control where 0% means no effect; nearly all actives have a fitted effect of over 45% in size
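p53-null H1299 cells stably carrying temperature-sensitive p53-A138V and a BP100-luciferase reporter were pinned with compounds (4-point, 1:5 series) and held 24 hrs at 37 deg C. Luminescence was read 10 min after detection reagent.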
GLP-1R agonist = activates the human GLP-1 receptor; HEK293 GLP-1R CRE-luciferase, luminescence, 4-6 h; cells express a hypersensitive GLP-1R form; P43220; Potency, µM (series often up to 45.6 µM), without a hit: top-dose activation, usual class: activators; 380,000 tested, 0.007% active; AID 624172; also: potency is read from the fitted curve at half-maximal effect; % of control where 0% means no effect
Target sequence (P43220 whole entry, looked up): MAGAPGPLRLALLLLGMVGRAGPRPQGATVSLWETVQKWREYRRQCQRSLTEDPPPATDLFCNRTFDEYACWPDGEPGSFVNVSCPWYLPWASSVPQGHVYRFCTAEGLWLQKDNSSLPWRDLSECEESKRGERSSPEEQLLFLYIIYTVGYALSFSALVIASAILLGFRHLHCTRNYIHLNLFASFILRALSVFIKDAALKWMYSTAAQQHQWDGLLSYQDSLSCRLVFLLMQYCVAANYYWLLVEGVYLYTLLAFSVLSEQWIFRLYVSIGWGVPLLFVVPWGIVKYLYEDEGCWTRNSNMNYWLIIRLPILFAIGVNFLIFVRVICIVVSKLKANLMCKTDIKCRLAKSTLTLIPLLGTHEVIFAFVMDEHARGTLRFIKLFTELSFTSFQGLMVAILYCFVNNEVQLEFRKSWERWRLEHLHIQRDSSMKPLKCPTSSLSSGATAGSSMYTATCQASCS
GLP-1R inv ag = GLP-1 receptor (human) inverse agonism; P43220; Potency, µM (top dose mostly 38.3 µM), without a hit: at the top dose activity change, negative = inhibition, usual class: inhibitors; AID 624417; 410,000 tested, 1.6% active; HEK293 GLP-1R CRE-luciferase, luminescence, 24 h; GLP-1R form is constitutively active; also: potency is read from the fitted curve at half-maximal effect; % is scaled to controls: 0 for no effect and ±100 for the full control effect; nearly all actives have a fitted effect of over 55% in size
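Constitutively active GLP-1R drives a cAMP-responsive luciferase in stably transfected HEK293 cells; test compounds are added after overnight (12 h) attachment and left 24 hr, and signal loss in luminescence marks inhibition.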
HEK293 tox = cytotoxicity counter-screen for GLP-1 receptor inverse agonists. HEK293 cAMP-luciferase reporter cells, luminescence, 24 h. Potency, µM (series often up to 38.3 µM), for inactives: at the highest dose activity change, negative = inhibition, hits mostly inhibitors. 410,000 tested, 0.13% active;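 also: loss of luciferase light is scored as toxicity; potency is read from the fitted curve at half-maximal effect; % is scaled to controls: 0 for no effect and ±100 for the full control effect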
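Quantitative HTS format, 1536 wells, 200 cells/uL seeded. Compounds: 23 nL, 24 h, 37 °C. Detection: luciferase reagent, luminescence at 12 min RT; decreased signal taken as cytotoxic.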
LDHA inh = blocks human lactate dehydrogenase A; purified LDHA, NADH/diaphorase-resazurin fluorescence; stronger effect = lower value; activity change, % (values are at about 110 or 230 µM); 480,000 tested, 0.15% active; in the data active = activity change below about -30%; inconclusive = mostly about -25% to -30%;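 also: plate controls were DMSO wells for no effect and wells without enzyme for full effect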
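Enzyme activity of human lactate dehydrogenase 5 (2 nM; 0.06 mM NADH, 0.2 mM pyruvate, 5 min, RT) is measured via a resazurin/diaphorase fluorescence readout of residual NADH.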
ClpP mod = qHTS Assay for Activators of ClpP; ATP-dependent Clp protease proteolytic subunit (Bacillus subtilis (strain 168)), P80244; purified B. subtilis ClpP, FRET peptide cleavage, 20 min; Potency, µM (series often up to 57.5 µM), without a hit: at the highest dose activity change, negative = active; 340,000 tested, 1.9% active; AID 651965, 2013; active = well fitted falling curve with a large enough effect; inconclusive = small, poorly fitted or top-dose-only effect; inactive = no such curve, though single readings can be large or run the other way; also: potency is read from the fitted curve at half-maximal effect; the source files actives as falling curves though it sought activators and does not explain the sign; nearly all actives have a fitted effect of over 65% in size
Target sequence (P80244 whole entry, looked up): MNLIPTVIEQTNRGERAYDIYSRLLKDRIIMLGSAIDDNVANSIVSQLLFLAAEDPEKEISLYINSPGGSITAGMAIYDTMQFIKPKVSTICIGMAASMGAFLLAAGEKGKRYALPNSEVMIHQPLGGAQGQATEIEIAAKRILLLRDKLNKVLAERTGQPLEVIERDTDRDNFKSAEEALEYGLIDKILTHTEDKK
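Purified B. subtilis ClpP, 10 microg/mL final in Tris/HCl pH8 with KCl, BSA, glycerol and Tween-20, cleaved an Abz/nitrotyrosine-quenched decapeptide. Fluorescence (ex 320, em 430) was read at 0 and 20 min at room temperature. Delta was normalized to 5.8 microM ADEP and DMSO/no-enzyme controls.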
Active calls of the source: *; u = inconclusive; x = not tested or not shown; [ ] = another dose, or the depositor's remark. The list is not random: actives were taken first. Their share in the collection is about 2.9%. Unless noted, calls follow the shape of the dose curve; as a rule, active = well fitted curve in the direction sought with a large enough effect; inconclusive = small, poorly fitted or top-dose-only effect, or another doubt; inactive = no such curve, though single readings can be large; an effect the other way counts as inactive or inconclusive.

SMILES	p53 reactivation	GLP-1R agonist	GLP-1R inv ag	HEK293 tox	LDHA inh	ClpP mod
Clc1ccc(Cn2c(-c3cccnc3Cl)nc3ccccc32)c(Cl)c1	-7%	5%	10µM*	-13%	-2	-6%
CN1CCN(C(=O)CCCN2C(=O)/C(=C/c3ccccc3)SC2=S)CC1	u	-2%	u	u	-1	x
CCOC(=O)C1(Cc2ccccc2)NC(c2ccccc2F)C2C(=O)N(CC)C(=O)C21 (centres undefined)	1%	-7%	u	-6%	-1	-1%
CC[n+]1c(-c2ccc(C)cc2)csc1Nc1c(C)n(C)n(-c2ccccc2)c1=O	-13%	9%	8.9µM*	-18%	-4	0%
CC(C)c1ccc(-c2c(C#N)c(N)nc(SCC(=O)N3CCCCCC3)c2C#N)cc1	0%	-5%	u	-6%	-3	6%
CCN(CC)c1ccc(/C=N/NC(=O)OC(C)(C)C)cc1	26%	8%	u	1%	1	x
COc1ccc(Cl)cc1N1C(=O)/C(=C\c2sccc2C)N=C1SCC(=O)NC1CC1	-1%	1%	8.9µM*	-9%	4	0%
CC(NC(=O)c1ccccc1[N+](=O)[O-])C1CC2CCC1C2 (centres undefined)	u	-10%	-10%	-1%	-8	25µM*
COC(=O)[C@]12CCCCC=C1N(Cc1ccco1)C(=O)[C@H](CC(=O)N1CCN(C(=O)c3ccco3)CC1)C2	x	1%	3%	-11%	3	0%
COc1cc(CN2CCNC(=O)C2CC(=O)N2CCCN(C(C)=O)CC2)cc(OC)c1 (centres undefined)	-6%	-4%	-7%	11%	1	16µM*
COc1cc(-c2nc3cnccn3c2Nc2ccc(C(C)C)cc2)ccc1O	-11%	1%	2%	-13%	-4	u
CCn1c(=O)c(=O)[nH]c2cc(C(=O)NC3CCCc4ccccc43)ccc21 (centres undefined)	12%	23%	-16%	u	9	32µM*
CC(C)NC(=O)Cn1c(=O)n(-c2ccccc2)c(=O)c2sccc21	x	x	x	x	-41*	x
O=C(NCCCN1CCOCC1)c1ccc(Br)cc1Br	3%	x	x	x	x	x
Cc1[nH]c(=O)[nH]c(=O)c1S(=O)(=O)N1CCCC(C(=O)NCc2ccc3c(c2)OCO3)C1 (centres undefined)	2%	1%	-3%	-5%	-4	x
CCOc1ccc(C(=O)Nc2cc3c(cc2N2CCCC2)n(C)c(=O)c(=O)n3C)cc1OCC	x	x	15%	-11%	27	28µM*
CCC1CCCCN1S(=O)(=O)c1ccc(NC(=O)CSc2ncccc2C(=O)O)cc1 (centres undefined)	-1%	-1%	-6%	4%	-7	-7%
CCCCCCSc1ccc([C@H]2N[C@@](Cc3ccccc3)(C(=O)OC)[C@H]3C(=O)N(C)C(=O)[C@@H]23)cc1	13%	12%	11µM*	-6%	4	-14%
COc1ccc(NC(=O)CCC(=O)Nc2ccc3nc(N4CCOCC4)cc(C)c3c2)c(OC)c1	9%	8%	17%	-1%	0	x
COc1cccc(/C=N/NC(=O)CCc2n[nH]c(=O)[nH]c2=O)c1O	u	4%	20%	22%	12	10µM*
CCOC(=O)c1c(-c2ccc(C)cc2)csc1NC(=O)c1cc(=O)c2cc(C)ccc2o1	x	x	3%	1%	-7	-1%
CC(NC(=O)c1ccc(Br)s1)c1ccncc1 (centres undefined)	-2%	2%	0%	-3%	-3	-2%
CC1(C)Cc2c(sc(NC(=O)COc3ccc(Cl)cc3)c2C#N)C(C)(C)N1	-6%	17%	5.6µM*	0%	-2	x
CN(CC(=O)Nc1ccc(OC(F)(F)F)cc1)C(=O)Cc1c(Cl)cccc1Cl	1%	9%	u	0%	-5	x
NC(=O)CC(NC(=O)c1ccccc1)c1ccc(N2CCCCCCC2)c([N+](=O)[O-])c1 (centres undefined)	2%	-2%	-13%	-32%	-1	2%
SMILES	p53 reactivation	GLP-1R agonist	GLP-1R inv ag	HEK293 tox	LDHA inh	ClpP mod
CC(C)NC(=NCc1ccc(Cl)cc1Cl)Nc1ccccc1	6%	-6%	7.9µM*	-14%	-1	2%
CC(C)COc1ccc(C(=O)N(CC(=O)Nc2ccccc2C(F)(F)F)Cc2ccco2)cc1	1%	11%	4.5µM*	u	-6	x
CN(C)c1cc(C(=O)N(C)c2ccccc2)ncn1	x	-5%	16%	-2%	3	-4%
CC(C)(C)C(=O)NCCc1nc2ccccc2n1CCCCOc1ccc(Cl)cc1	x	x	10µM*	-21%	3	-7%
CC(C)CCOc1ccc(C(=O)NCC(c2cccs2)N2CCOCC2)cc1 (centres undefined)	3%	0%	u	-7%	0	-1%
COC(=O)c1sccc1NC(=O)CSc1ccccc1NS(=O)(=O)c1ccc(Cl)cc1	0%	0%	10µM*	-16%	-1	0%
Cc1ccccc1S(=O)(=O)Cc1ccc(C(=O)N2CCN(c3cccc(C)c3C)CC2)o1	-22%	-18%	4.5µM*	u	-2	-1%
CC(=O)C1=C(c2ccc(Cl)c(Cl)c2)N(C(C)=O)n2c(C)nnc2S1	x	x	11µM*	-21%	-8	-6%
Cc1ccc(C(c2sc3nc(C)nn3c2O)N2CCN(CCO)CC2)cc1 (centres undefined)	-2%	6%	9%	-13%	-2	1%
COc1ccc(/C=C2\CN(Cc3ccccc3)C/C(=C\c3ccc(OC)c(O)c3)C2=O)cc1O	-24%	-9%	8.9µM*	u	1	4%
CC1=CC(C)(C)n2c(O)c(N=NC(N)=S)c3cc(C)cc1c32	4%	5%	2µM*	2.8µM*	-5	-1%
O=C(NCCN1CCN(Cc2ccc([N+](=O)[O-])cc2)CC1)C(=O)Nc1ccccc1	4%	-1%	0%	-2%	-3	0%
O=c1c2c3c(sc2nc2n1CCCCC2)CCC3	21%	9%	u	-3%	-6	-1%
Cc1nnc(NC(=O)CSc2nc(C(C)C)nc3sc(C)c(C)c23)s1	9%	1%	5%	10%	-10	-5%
CC(C)(C)OC(=O)N(Cc1ccccc1)Cc1cccc(OCc2cccc(NC(=O)C3CC3)c2)c1	x	0%	10µM*	12%	-1	-5%
CCCN(CCC)S(=O)(=O)c1ccc(Cl)c([N+](=O)[O-])c1	-10%	-8%	u	13µM*	0	x
CCOC(=O)c1c(C)oc2c1c(C=NCC1CCCO1)c(O)c1ccccc12 (centres undefined)	1%	7%	44%	21%	14	0%

From PubChem
